Laboratory results published in PubChem BioAssay (Tox21).
Records with an inconclusive call do not appear. Active and inactive are the calls of the source. Unless noted, calls follow the shape of the dose curve; as a rule, active = well fitted curve in the direction sought with a large enough effect in the repeat runs; inconclusive = weak or mixed curves; inactive = no such curve, though single readings can be large; an effect the other way counts as inactive or inconclusive.

Columns and labels:
[1] = qHTS assay to identify small molecule antagonists of the thyroid receptor (TR) signaling pathway - cell viability counter screen (AID 743064); also: nearly all actives have a fitted effect of over 50% in size
In short: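 CellTiter-Fluor readout, 30 min at 37 °C/5% CO2, following 23.5 h incubation of GH3.TRE-Luc cells with test compound and 1 nM T3 (final).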

[2] = qHTS assay to identify small molecule antagonists of the thyroid receptor (TR) signaling pathway (AID 743065); also: series mostly up to about 70 µM; nearly all actives have a fitted effect of over 55% in size
In short: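 Antagonism measured as loss of luciferase signal in GH3 cells stably carrying a TRE-luciferase reporter, co-treated with compound and T3 (1 nM final) for 23.5 h at 37 C. Viability was read in the same well by CellTiter-Fluor.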

[3] = test system: thyroid hormone receptor (rat, GH3 cells); experiment: qHTS assay to identify small molecule agonists of the thyroid receptor (TR) signaling pathway (AID 743066; calls by dose curve)
[4] = qHTS assay to identify small molecule antagonists of the estrogen receptor alpha (ER-alpha) signaling pathway - cell viability counter screen (AID 743074; calls by dose curve;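 also: HEK293 cells carrying ER-alpha-UAS-bla reporter stimulated with 17beta-estradiol; nearly all actives have a fitted effect of over 45% in size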)
[5] = qHTS assay to identify small molecule antagonists of the estrogen receptor alpha (ER-alpha) signaling pathway using the BG1 cell line - cell viability counter screen (AID 743081);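 also: compound given together with 17beta-estradiol as the ER stimulus; series mostly up to about 70 µM; nearly all actives have a fitted effect of over 45% in size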
Aromatase (Homo sapiens) = Aromatase (Homo sapiens) (UniProt P11511); experiment: qHTS assay to identify aromatase inhibitors (AID 743083); also: series mostly up to about 70 µM; nearly all actives have a fitted effect of over 55% in size
Chain of Aromatase (Homo sapiens) (P11511 whole entry, looked up): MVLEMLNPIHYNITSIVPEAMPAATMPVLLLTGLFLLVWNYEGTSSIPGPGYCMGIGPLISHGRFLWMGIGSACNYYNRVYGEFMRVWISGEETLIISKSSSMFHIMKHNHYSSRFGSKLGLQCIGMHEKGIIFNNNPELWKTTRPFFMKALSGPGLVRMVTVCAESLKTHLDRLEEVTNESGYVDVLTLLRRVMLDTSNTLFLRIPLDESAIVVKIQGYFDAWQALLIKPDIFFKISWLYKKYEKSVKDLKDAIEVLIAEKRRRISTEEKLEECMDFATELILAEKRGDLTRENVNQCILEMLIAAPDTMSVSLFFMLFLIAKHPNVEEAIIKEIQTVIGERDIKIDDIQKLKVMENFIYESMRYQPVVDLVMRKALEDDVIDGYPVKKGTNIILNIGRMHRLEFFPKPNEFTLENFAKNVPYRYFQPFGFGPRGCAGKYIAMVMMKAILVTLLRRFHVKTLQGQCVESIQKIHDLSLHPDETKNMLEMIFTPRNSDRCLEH

[6] = qHTS assay to identify aromatase inhibitors - cell viability counter screen (AID 743084);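 also: cells stimulated with testosterone during compound exposure; nearly all actives have a fitted effect of over 55% in size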
[7] = qHTS assay to identify small molecule that activate the aryl hydrocarbon receptor (AhR) signaling pathway - cell viability counter screen (AID 743086);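 also: HepG2 liver cells carrying the AhR DRE luciferase reporter; series mostly up to about 70 µM; nearly all actives have a fitted effect of over 45% in size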
In short: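 Cytotoxicity counter screen: CellTiter-Fluor signal (30 min, 37 C) in 4000 HepG2 cells/well carrying the DRE-luciferase reporter, following 24 h compound exposure at 37 C.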

[8] = target: Peroxisome proliferator-activated receptor gamma (Homo sapiens) (UniProt P37231); experiment: qHTS assay to identify small molecule agonists of the peroxisome proliferator-activated receptor gamma (PPARg) signaling pathway (AID 743094; active = well fitted activation curve with a large enough effect in the signal ratio in the repeat runs, not every such curve was filed as active; the % refers to the signal ratio)
Chain of Peroxisome proliferator-activated receptor gamma (Homo sapiens) (P37231 whole entry, looked up): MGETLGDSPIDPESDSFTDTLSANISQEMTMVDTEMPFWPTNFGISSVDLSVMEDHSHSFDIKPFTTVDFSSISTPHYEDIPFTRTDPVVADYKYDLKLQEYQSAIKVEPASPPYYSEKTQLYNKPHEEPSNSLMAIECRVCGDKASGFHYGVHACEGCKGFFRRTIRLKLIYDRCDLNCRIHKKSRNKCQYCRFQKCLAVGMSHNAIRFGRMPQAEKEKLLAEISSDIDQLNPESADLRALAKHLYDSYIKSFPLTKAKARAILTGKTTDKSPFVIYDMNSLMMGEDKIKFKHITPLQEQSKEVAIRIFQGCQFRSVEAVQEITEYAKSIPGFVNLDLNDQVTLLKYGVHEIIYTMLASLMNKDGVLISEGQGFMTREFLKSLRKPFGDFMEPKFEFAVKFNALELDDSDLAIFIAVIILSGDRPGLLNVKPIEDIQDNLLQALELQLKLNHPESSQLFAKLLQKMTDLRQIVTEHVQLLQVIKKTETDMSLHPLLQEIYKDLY
In short: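 Reporter activation was scored by fluorescence of cleaved LiveBLAzer B/G substrate (1 h, room temperature) in PPARg-bla HEK293H cells previously treated 17 h at 37C with DMSO-dissolved compounds.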

[9] = qHTS assay for small molecule agonists of the antioxidant response element (ARE) signaling pathway - cell viability counter screen (AID 743203; calls by dose curve; also: nearly all actives have a fitted effect of over 55% in size)
In short: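 Viability counter screen: stably transfected ARE-bla HepG2 line, 16 hrs compound exposure at 37C/5% CO2, ATP-based CellTiter-Glo luminescence measured in the reporter wells.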

[10] = qHTS assay for small molecule activators of the heat shock response signaling pathway - cell viability counter screen (AID 743209); also: nearly all actives have a fitted effect of over 50% in size
In short: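 Viability of HSE-bla HeLa cells is measured with CellTiter-Glo in the wells already used for the reporter read. Compound exposure lasts 5 h at 37 C, and luminescence is read after 30 min at room temperature.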

[11] = qHTS assay for small molecule activators of the heat shock response signaling pathway (AID 743210; active = well fitted activation curve with a large enough effect in the signal ratio in the repeat runs, with a control signal flat, not every such curve was filed as active; the % refers to the signal ratio; also: series mostly up to about 63 µM)
In short: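 Compound exposure lasted 5 h at 37 C in HeLa cells carrying a heat-shock-element-driven beta-lactamase reporter. Read-out: fluorescence intensity after 2.5 h room-temperature loading with LiveBLAzer B/G FRET substrate.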

[12] = target: Aryl hydrocarbon receptor (Homo sapiens) (UniProt P35869); experiment: qHTS assay to identify small molecule that activate the aryl hydrocarbon receptor (AhR) signaling pathway (AID 743085);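 also: HG2L7.5c1 human HepG2 liver cells with stably integrated DRE-driven firefly reporter; series mostly up to about 70 µM; nearly all actives have a fitted effect of over 15% in size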
Chain of Aryl hydrocarbon receptor (Homo sapiens) (P35869 whole entry, looked up): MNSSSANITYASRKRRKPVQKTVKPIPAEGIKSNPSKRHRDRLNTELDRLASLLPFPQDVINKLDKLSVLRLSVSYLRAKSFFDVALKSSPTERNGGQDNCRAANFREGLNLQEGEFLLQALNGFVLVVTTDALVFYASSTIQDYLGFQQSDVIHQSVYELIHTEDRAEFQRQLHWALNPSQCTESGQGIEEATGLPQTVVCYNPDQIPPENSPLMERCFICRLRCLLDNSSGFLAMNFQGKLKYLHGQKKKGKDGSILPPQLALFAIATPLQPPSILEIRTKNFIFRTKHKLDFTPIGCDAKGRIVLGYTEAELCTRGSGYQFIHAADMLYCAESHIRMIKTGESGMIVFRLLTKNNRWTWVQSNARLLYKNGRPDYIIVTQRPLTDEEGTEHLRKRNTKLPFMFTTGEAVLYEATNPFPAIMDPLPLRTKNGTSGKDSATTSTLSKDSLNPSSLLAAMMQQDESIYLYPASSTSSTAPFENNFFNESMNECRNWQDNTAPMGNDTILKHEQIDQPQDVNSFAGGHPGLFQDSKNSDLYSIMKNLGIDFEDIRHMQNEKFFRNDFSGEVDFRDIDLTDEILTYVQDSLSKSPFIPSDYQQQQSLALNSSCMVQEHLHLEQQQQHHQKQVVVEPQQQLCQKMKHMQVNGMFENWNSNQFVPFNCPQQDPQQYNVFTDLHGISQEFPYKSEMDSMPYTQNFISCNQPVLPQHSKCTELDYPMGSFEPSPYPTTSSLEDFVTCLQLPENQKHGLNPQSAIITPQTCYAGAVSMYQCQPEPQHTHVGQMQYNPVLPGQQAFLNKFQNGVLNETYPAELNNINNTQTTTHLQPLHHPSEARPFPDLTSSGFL
In short: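 Stably transfected human liver carcinoma cells (HG2L7.5c1; 20 DRE-firefly luciferase) were incubated 5 h, dosed, and kept 24 h at 37C. Agonism was scored from increased luciferase luminescence.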

[13] = qHTS assay to identify small molecule antagonists of the peroxisome proliferator-activated receptor gamma (PPARg) signaling pathway - cell viability counter screen (AID 743194); also: nearly all actives have a fitted effect of over 55% in size
In short: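 Viability was measured as CellTiter-Glo luminescence in GeneBLAzer PPARg UAS-bla HEK293H cells. These cells had been exposed 17 h at 37 C to compounds together with rosiglitazone at 50 nM final, with the beta-lactamase readout taken in the same wells.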

[14] = qHTS assay for small molecule agonists of the antioxidant response element (ARE) signaling pathway (AID 743202; active = well fitted activation curve with a large enough effect in the signal ratio in the repeat runs, not every such curve was filed as active; the % refers to the signal ratio)
In short: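 After 16 hours of compound treatment at 37 C, HepG2 cells with a stably integrated ARE-driven beta-lactamase reporter were loaded 2 hours at room temperature with LiveBLAzer B/G FRET substrate and fluorescence intensity measured.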

[15] = target: Peroxisome proliferator-activated receptor gamma (Homo sapiens) (UniProt P37231); experiment: qHTS assay to identify small molecule antagonists of the peroxisome proliferator-activated receptor gamma (PPARg) signaling pathway (AID 743191; calls by dose curve; also: series mostly up to about 63 µM; nearly all actives have a fitted effect of over 30% in size)
In short: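 Beta-lactamase reporter under UAS control in HEK293H PPARg-bla cells; compound treatment 17 h at 37C. Read-out: fluorescence intensity after 1 h room-temperature incubation with LiveBLAzer B/G FRET substrate.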
% is scaled to controls: 0 for no effect and ±100 for the full control effect.

COc1cc(C)cc(O)c1
inactive: Potency [1] | Potency [2] | Potency [3] | outcome [4] | outcome [5] | Potency (Aromatase (Homo sapiens)) | Potency [6] | Potency [7] | outcome [8] | outcome [9] | outcome [10] | outcome [11]

OCC(O)[C@@H](O)[C@H](O)[C@H](O)CO[C@H]1O[C@H](CO)[C@@H](O)[C@H](O)[C@H]1O (some centres undefined)
inactive: Potency [1] | Potency [2] | Potency [3] | outcome [4] | outcome [5] | Potency (Aromatase (Homo sapiens)) | Potency [6] | Potency [12] | Potency [7] | outcome [8] | Potency [13] | Potency [14] | outcome [9] | outcome [10]

O=C(O)/C=C/c1ccc(/C=C/C(=O)O)cc1
inactive: Potency [1] | Potency [2] | Potency [3] | outcome [4] | outcome [5] | Potency (Aromatase (Homo sapiens)) | Potency [6] | Potency [12] | Potency [7] | outcome [8] | outcome [15] | Potency [14] | outcome [9] | outcome [10] | outcome [11]

C[C@H]1O[C@@H](n2cc(F)c(=O)[nH]c2=O)[C@H](O)[C@@H]1O
inactive: Potency [1] | Potency [2] | Potency [3] | outcome [4] | outcome [5] | Potency (Aromatase (Homo sapiens)) | Potency [6] | Potency [12] | Potency [7] | outcome [8] | Potency [13] | outcome [9] | outcome [10] | outcome [11]

FC(F)(F)C(F)(F)C(F)(F)C(F)(F)C(F)(F)C(F)(F)C(F)(F)C(F)(F)C(F)(F)C(F)(F)F
inactive: activity change, negative = cytotoxic [1] 12.8% [at 8.44 µM] | activity, negative = inhibition [2] 5.14% [at 8.44 µM] | activation [3] 0.424% [at 8.08 µM] | activity, negative = cytotoxicity [4] -10% [at 6.72 µM] | activity change, negative = cytotoxicity [5] 7.45% [at 8.47 µM] | activity, negative = inhibition (Aromatase (Homo sapiens)) 1.74% [at 8.47 µM] | activity change, negative = cytotoxicity [6] 5.22% [at 8.47 µM] | activation [12] 0.197% [at 8.47 µM] | viability change, negative = cytotoxic [7] 24.8% [at 8.47 µM] | activation [8] -0.797% [at 7.08 µM] | ratio activity, negative = inhibition [15] -8.26% [at 5.95 µM] | activation [14] 0.659% [at 8.36 µM] | viability change, negative = cytotoxic [9] 0.46% [at 8.36 µM] | activity change, negative = cytotoxicity [10] 3.17% [at 5.95 µM] | activation [11] 2.05% [at 5.95 µM]

N#CC1(O)CCCCC1
inactive: Potency [1] | Potency [2] | Potency [3] | outcome [4] | outcome [5] | Potency [6] | Potency [12] | Potency [7] | outcome [8] | outcome [15] | Potency [14] | outcome [9] | outcome [10] | outcome [11]

CCCc1ccccc1O
inactive: Potency [1] | Potency [2] | Potency [3] | outcome [4] | outcome [5] | Potency (Aromatase (Homo sapiens)) | Potency [6] | Potency [12] | Potency [7] | outcome [15] | Potency [13] | outcome [9]

CCCCCCCCCCC1CO1 (centres undefined)
inactive: Potency [1] | Potency [2] | Potency [3] | outcome [4] | outcome [5] | Potency (Aromatase (Homo sapiens)) | Potency [6] | Potency [12] | Potency [7] | outcome [15] | Potency [13] | outcome [9] | outcome [10] | outcome [11]

NS(=O)(=O)c1cc2c(cc1C(F)(F)F)NC(Cc1ccccc1)NS2(=O)=O (centres undefined)
inactive: Potency [1] | Potency [2] | Potency [3] | outcome [4] | outcome [5] | Potency (Aromatase (Homo sapiens)) | Potency [6] | Potency [12] | Potency [7] | outcome [8] | Potency [13] | Potency [14] | outcome [9] | outcome [10] | outcome [11]

C=CCSCC1Nc2cc(Cl)c(S(N)(=O)=O)cc2S(=O)(=O)N1 (centres undefined)
inactive: Potency [1] | Potency [2] | Potency [3] | outcome [4] | outcome [5] | Potency (Aromatase (Homo sapiens)) | Potency [6] | Potency [12] | outcome [8] | outcome [15] | Potency [13] | outcome [9] | outcome [10]

Cc1cc(C)c(NC(=O)CN(CC(=O)O)CC(=O)O)c(C)c1Br
inactive: Potency [1] | Potency [2] | Potency [3] | outcome [4] | outcome [5] | Potency (Aromatase (Homo sapiens)) | Potency [6] | Potency [12] | Potency [7] | outcome [8] | outcome [15] | Potency [14] | outcome [9] | outcome [10]

CC(C)CCCC(C)CCCC(C)CCCCC(C)CCCC(C)CCCC(C)C (centres undefined)
inactive: Potency [1] | Potency [2] | Potency [3] | outcome [4] | outcome [5] | Potency (Aromatase (Homo sapiens)) | Potency [6] | Potency [7] | Potency [13] | Potency [14] | outcome [9] | outcome [11]

CCN1CCN(c2cc3c(cc2F)c(=O)c(C(=O)O)cn3C2CC2)CC1
inactive: Potency [1] | Potency [2] | Potency [3] | outcome [4] | outcome [5] | Potency (Aromatase (Homo sapiens)) | Potency [12] | Potency [7] | outcome [15] | Potency [13] | Potency [14] | outcome [9] | outcome [10]

Cc1onc(-c2ccccc2)c1-c1ccc(S(N)(=O)=O)cc1
inactive: Potency [1] | Potency [2] | Potency [3] | outcome [4] | outcome [5] | Potency (Aromatase (Homo sapiens)) | Potency [6] | Potency [12] | outcome [8] | outcome [15] | Potency [13] | Potency [14] | outcome [9] | outcome [11]

C1=C\CC/C=C\CC/C=C\CC/1
inactive: Potency [1] | Potency [2] | Potency [3] | outcome [4] | outcome [5] | Potency (Aromatase (Homo sapiens)) | Potency [6] | Potency [12] | outcome [8] | outcome [15] | Potency [14] | outcome [9] | outcome [10]
